Screening data: PubChem, National Center for Advancing Translational Sciences (NCATS)
Shown are actives, neighbours in structure and some others; about 8.7% of the full set was active somewhere.
AMA1 RON2 block: qHTS for Inhibitors of AMA1-RON; Towards Development of Antimalarial Drug Lead: Primary Screen | AlphaScreen AMA1-biotinylated RON2 peptide binding | Potency, µM (series often up to 58.2 µM), without a hit: top-dose activity change, negative = inhibition, hits mostly inhibitors | 360,000 tested, 0.2% active | AID 720542, 2013;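 also: 0% = vehicle wells and -100% = peptide control; nearly all actives have a fitted effect of over 45% in size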
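AMA1 (3D7) with his tag at 25 nM final met compounds first, then biotinylated RON2 peptide at 25 nM; detection used donor plus acceptor beads, 10 µg/mL apiece, read by AlphaScreen after 30 min at room temperature.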
VACV Venus inh: qHTS for Stage-Specific Inhibitors of Vaccinia Orthopoxvirus: Venus Reporter Primary qHTS. Vaccinia virus Venus reporter expression, fluorescence. Potency, µM (series often up to 36.5 µM), without a hit: at the highest dose activity change, negative = inhibition, actives largely listed as inhibitors. 330,000 tested, 0.46% active. AID 720580, 2013; calls by dose curve; tested in A549 cells; also: nearly all actives have a fitted effect of over 30% in size
Pf growth 48h: Primary qHTS for delayed death inhibitors of the malarial parasite plastid, 48 hour incubation; P. falciparum luciferase growth in erythrocytes, 48 h; Potency, µM (top dose mostly 28.7 µM), for inactives: top-dose activity change, negative = inhibition, hits mostly inhibitors; 310,000 tested, 5.9% active
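Here the parasites carry a stable luciferase gene and grow inside erythrocytes in Albumax-based RPMI medium with compound for one erythrocytic cycle. Activity is scored as loss of luminescent signal.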
Pf growth 96h: Primary qHTS for delayed death inhibitors of the malarial parasite plastid, 96 hour incubation; Potency, µM (series often up to 28.7 µM), inactives show at the top dose activity change, negative = inhibition, actives largely listed as inhibitors; P. falciparum luciferase reporter growth, 96 h; 320,000 tested, 6.9% active
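Infected RBCs, 2% Hct / 0.05% parasitemia final; luciferase-reporter P. falciparum; cpd 96 h, 37 C, 5% CO2; luciferase detection reagent; luminescence.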
VACV mCherry inh: qHTS for Stage-Specific Inhibitors of Vaccinia Orthopoxvirus: mCherry Reporter Primary qHTS. 310,000 tested, 0.63% active. Potency, µM (top dose mostly 36.5 µM), for inactives: top-dose activity change, negative = inhibition, actives largely listed as inhibitors. Vaccinia virus mCherry reporter infection, fluorescence; calls by dose curve; tested in A549 cells; also: nearly all actives have a fitted effect of over 35% in size
The depositor's hits bear a star; i = inactive; ? = inconclusive; nt = no result given; [ ] = dose if it differs, or a comment. Unless noted, calls follow the shape of the dose curve; as a rule, active = well fitted curve in the direction sought with a large enough effect; inconclusive = small, poorly fitted or top-dose-only effect, or another doubt; inactive = no such curve, though single readings can be large; an effect the other way counts as inactive or inconclusive. Unless noted, % is scaled to controls: 0 for no effect and ±100 for the full control effect; potency is read from the fitted curve at half-maximal effect.

SMILES	AMA1 RON2 block	VACV Venus inh	Pf growth 48h	Pf growth 96h	VACV mCherry inh
CCN(CC)c1ccc(NC(=O)COC(=O)CSc2ccc(Br)cc2C)cc1	10µM*	-12%	1%	-2%	-5%
O=S(=O)(c1ccc(F)cc1)N1CCC(Oc2cccc(C(F)(F)F)c2)CC1	nt	-3%	nt	nt	-6%
Cc1csc(N/N=C/c2ccc(O)c([N+](=O)[O-])c2)n1	-20%	-5%	nt	?	i
c1ccc2c(c1)CCCN2	nt	-11%	nt	nt	-17%
CCCCNCC1C(Oc2ccc(Cl)cc2)C(=O)N1c1ccccc1C (stereo not given)	?	?	15µM*	-82%	i
Cc1ccc(C(=O)C(OC(=O)CNC(=O)COc2ccccc2C)c2ccccc2)cc1 (stereo not given)	nt	-8%	nt	nt	-13%
CCCCCCC[n+]1ccc(/C=C/c2c(C)[nH]c3ccccc23)cc1	nt	256%	nt	nt	28µM*
CCCCCCn1c(N2CCN(c3ccccc3)CC2)nc2c1c(=O)[nH]c(=O)n2C	40%	8%	8.3µM*	15µM*	-4%
O=C(c1ccc([N+](=O)[O-])o1)N1CCOCC1	-2%	1%	?	3.3µM*	-3%
CSCC[C@H](NC(=O)OCc1ccccc1)C(=O)O	-1%	nt	13%	nt	nt
O=C(Nc1ccc(Oc2cccnc2)cc1)C1CCN(Cc2cc(Cl)ccc2O)CC1	3%	nt	1.3µM*	?	nt
Cc1ccc(S(=O)(=O)N2CCC(=O)N(C(COCc3cccc(C)c3)Cc3ccccc3)CC2)cc1 (stereo not given)	8%	?	?	9.3µM*	-22%
CC(Sc1ccc(Cl)cc1)C(=O)Nc1ccccc1-c1ccccc1 (stereo not given)	-2%[11.6 µM]	-26%	2.3µM*	-2%	i
CCCCOC(=O)NS(=O)(=O)c1sc(CC(C)C)cc1-c1ccc(Cn2c(CC)nc3c(C)cc(C)nc32)cc1	nt	nt	15µM*	?	nt
Oc1cc(-c2nc3ccccc3s2)cc2c1OCCN(Cc1cccn1-c1nccs1)C2	nt	-9%	nt	nt	-16%
Cc1ccc(S(=O)(=O)/N=C(\N)Nc2nc(C)c3ccccc3n2)cc1	-1%	-28%	1%	51%	-15%
COc1ccc(C2(c3ccc(OC)cc3)NC(=O)N(CC(=O)NC3(C#N)CCCC3)C2=O)cc1	4%	-10%	?	?	-16%
CNC(=S)N/N=C/c1cn(Cc2ccc(F)cc2)c2ccccc12	9%[2.32 µM]	?	?	?	3.2µM*
Cc1ccccc1-c1nnc(SCC(=O)N(C)C2CCCCC2)o1	nt	-5%	nt	nt	-7%
CCOc1ccccc1NC(=O)c1cccc(NC(=O)CC(c2ccccc2)c2ccccc2)c1	-9%	-19%	?	?	-4%
Oc1ccc(Cl)cc1CNCc1ccc(C(F)(F)F)cc1	57%	?	1.2µM*	5.9µM*	-18%
COc1ccc(/C=C/C(=O)NCC2Cc3cc(Cl)cc(-c4ncccn4)c3O2)cc1 (stereo not given)	nt	-7%	nt	nt	-8%
O=S(=O)(c1ccccc1)c1nc(-c2ccc(Cl)cc2Cl)oc1N1CCCCCC1	nt	-12%	nt	nt	-10%
COc1ccc(CCNC(=O)c2ccc(Cl)c(S(=O)(=O)N3CCCC3)c2)cc1	5%	nt	12µM*	6.6µM*	nt
CCS(=O)(=O)n1nc(-c2ccccc2)cc1N	-6%	-6%	nt	1.3µM*	i
SMILES	AMA1 RON2 block	VACV Venus inh	Pf growth 48h	Pf growth 96h	VACV mCherry inh
O=C(Nc1ccccc1)c1ccc2c(c1)CCN2S(=O)(=O)c1ccccc1	0%	nt	3.7µM*	92%	nt
Cc1ccc(OCC(=O)OC2=C(C(=O)c3ccccc3)N(C)S(=O)(=O)c3ccccc32)cc1	nt	-7%	nt	nt	-24%
Cc1cc(C)c(OCCCCCn2ccnc2)c(C)c1	4%	nt	13µM*	321%	nt
CCS(=O)(=O)c1ncc(N(Cc2ccccc2)Cc2ccco2)c(C(=O)Nc2ccc(C)c(C)c2)n1	nt	-6%	nt	nt	-13%
CCOc1ccc2nc(N/C(N)=N/C(=S)Nc3ccc(OC)cc3)nc(C)c2c1	133%	nt	4.1µM*	?	nt
CN(C)c1ccc(C(CNC(=O)COc2ccc(Cl)cc2)N2CCCC2)cc1 (stereo not given)	-20%	nt	-18%	6.6µM*	nt
S=C(NCc1ccc(Cl)cc1)Nc1ccncc1	-15%	nt	13µM*	0%	nt
CCOc1ccc(C2=Nn3c(nnc3-c3ccccc3OC)SC2)cc1	-2%	nt	13µM*	?	nt
COc1ccc(OC)c(C2Nc3c(C)cc(C)cc3-c3cc(C)nn32)c1 (stereo not given)	nt	-8%	nt	nt	i
Cc1cc(CNC(=O)c2cnn(-c3nccc(-c4cc(C)sc4C)n3)c2C2CC2)on1	nt	-3%	nt	nt	-3%
Cc1nn(-c2ccc(F)cc2)c2nc(N)c(C#N)c(-c3ccc(O)c(O)c3)c12	-24%	?	10µM*	10µM*	?
CC(C)c1ccc(NC(=O)c2cc(S(=O)(=O)N(C)C3CCCCC3)ccc2F)cc1	nt	-22%	nt	nt	-26%
Cc1cnc(-n2ncc(C(=O)N(C)CC3COCCO3)c2C2CC2)nc1-c1cccs1 (stereo not given)	nt	1%	nt	nt	-9%
CC(C)C[C@H]1CN=C(Nc2ccccc2)N1CCCC1CCCC1	28%	-27%	?	12µM*	-28%
O=C(Nc1cccc(-c2ccc(N3CCOCC3)nn2)c1)c1ccc([N+](=O)[O-])cc1	0%	-11%	?	9.3µM*	i
O=C(CSc1nnc(-c2ccc(F)cc2)o1)N1CCCc2ccccc21	nt	-17%	nt	nt	-21%
O=C(/C=C/c1ccccc1)N1CCN(c2ccc([N+](=O)[O-])c(N3CCOCC3)c2)CC1	-20%	-12%	?	10µM*	-10%
O=C(O)c1cccc(-n2cnc3cccnc32)c1	nt	-4%	nt	nt	-3%
CCN(CC)c1c([N+](=O)[O-])c(=O)n(CC)c2ccccc12	-11%	nt	13µM*	?	nt
O=C(c1cnn2c(C(F)F)cc(-c3ccccc3)nc12)N1CCCCC1c1cccnc1 (stereo not given)	5%	-15%	1.7µM*	?	-2%
COCCn1nnnc1C(c1ccccc1OC)N1CCN(C(=O)c2ccco2)CC1 (stereo not given)	0%	-8%	-19%	17%	-4%
O=C(Nc1ccccc1F)Nc1cc(Cl)ccc1-n1cncn1	-9%	-1%	0%	16%	i
